Experimental data from PubChem BioAssay (NCATS).
Inconclusive results are not listed. Calls of active or inactive are those of the source. Calls follow the shape of the dose curve; as a rule, active = well fitted curve in the direction sought with a large enough effect; inconclusive = small, poorly fitted or top-dose-only effect, or another doubt; inactive = no such curve, though single readings can be large; an effect the other way counts as inactive or inconclusive.

Key:
[1] = Primary qHTS for inhibitors of nuclear receptor binding SET domain protein 2 (NSD2) in an isogenic RCH-ACV NSD2 p.E1099K mutant (9B) (AID 1645876); details: RCH-ACV NSD2 E1099K (9B) viability, CellTiter-Glo, 72 h; series mostly up to 44.9 µM
[2] = Primary qHTS for inhibitors of nuclear receptor binding SET domain protein 2 (NSD2) in an RCH-ACV wild type WT cells (2C) (AID 1645877); details: RCH-ACV (leukaemia line) NSD2 WT (2C) viability, CellTiter-Glo, 72 h; series mostly up to 44.9 µM
Also: nearly all actives have a fitted effect of over 70% in size.
Potency is read from the fitted curve at half-maximal effect.

| Compound | Potency [1] | Potency [2] |
| --- | --- | --- |
| C=C1C(=O)O[C@@H]2[C@H]1CC(=O)[C@H](C)[C@@](O)(C(=O)/C=C/C)[C@H]2OC(=O)C(C)CC (some centres not stated) | 1.27 µM (active) | 0.45 µM (active) |
| CC(C)(F)CC(NC(c1ccc(-c2ccc(S(C)(=O)=O)cc2)cc1)C(F)(F)F)C(=O)NC1(C#N)CC1 (configuration not stated) | inactive | inactive |
| Cc1c(F)ccc(C(=O)Nc2cc([N+](=O)[O-])ccc2N2CCN(C)CC2)c1Cl | inactive | inactive |
| C=C1C(=O)O[C@@H]2C3C(=C(C)[C@@H](O)[C@@H](OC(=O)/C(=C/C)COC(C)=O)[C@@H]12)C(=O)[C@H]1O[C@@]31C (some centres not stated) | 2.82 µM (active) | 1.59 µM (active) |
| C[C@H]1CC[C@@]2(OC1)O[C@H]1CC3C4CC[C@H]5C[C@@H](O)CC[C@]5(C)C4=CC(=O)[C@]3(C)[C@H]1[C@@H]2C (some centres not stated) | inactive | inactive |
| CCN1CCN(Cc2ccc(NC(=O)c3ccc(C)c(Oc4ncnc5[nH]c(C)cc45)c3)cc2C(F)(F)F)CC1 | 2.05 µM (active) | 2.3 µM (active) |
| C=C1C(=O)O[C@@H]2/C=C(\C)CC/C=C(\C)CC[C@@H]12 | 14.5 µM (active) | 7.28 µM (active) |
| O=C(Nc1cccc(C(F)(F)F)c1)Nc1ccc(Br)cc1-c1nn[nH]n1 | inactive | inactive |
| COC(=O)N1CC2(CC2)C[C@H](C(=O)NO)[C@H]1C(=O)N1CCN(c2ccccc2)CC1 | inactive | inactive |
| COC1CC/C=C(\C)C(=O)Nc2cc(O)cc(c2)CC(C)CC(OC)C(O)C(C)/C=C(\C)C1OC(N)=O (configuration not stated) | 2.52 µM (active) | 2.82 µM (active) |
| COc1cc([C@H]2O[C@H](c3cc(OC)c4c(c3)OCO4)[C@H](C)[C@H]2C)cc(OC)c1OC | 3.55 µM (active) | 3.55 µM (active) |
| CCC(C)CC(=O)OC1C(=O)C(CO)=CC(O)C1C(C)C (configuration not stated) | 2.58 µM (active) | 2.9 µM (active) |
| C=C1CC2OC(=O)C(COC)C2C(OC(=O)/C(C)=C\C)CC2(C)OC1=CC2=O (configuration not stated) | 3.58 µM (active) | 2.26 µM (active) |
| COc1ccc(C2Oc3c(OC)cc(CCCO)cc3C2COC2OC(CO)C(O)C(O)C2O)cc1OC (configuration not stated) | inactive | inactive |
| C=C1C(=O)O[C@@H]2/C=C(/C)[C@@H](OC(C)=O)C/C=C(\C)C[C@@H](OC(=O)/C(=C/CO)CO)[C@@H]12 | 7.09 µM (active) | 3.17 µM (active) |
| CC(=O)O[C@]1(C(C)=O)CC[C@H]2[C@@H]3CCC4=CC(=O)CCC4=C3[C@@H](c3ccc(N(C)C)cc3)C[C@@]21C | 23 µM (active) | 23 µM (active) |
| CN1CC[C@@H](c2c(O)cc(O)c3c(=O)cc(-c4ccc(C(F)(F)F)cc4Cl)oc23)[C@@H]1CO | 18.6 µM (active) | 16.6 µM (active) |
| C=C(C)C(=O)O[C@H]1/C(C=O)=C\CC/C(CO)=C/[C@H]2OC(=O)C(=C)[C@@H]2[C@@H]1OC | 11.3 µM (active) | 2.53 µM (active) |
| CC1(C=O)CCCC2(C)C1CCC13CC(CO)C(CCC12)C3 (configuration not stated) | inactive |  |
| Nc1nc2c(ncn2C2OC3COP(=O)(O)OC3C2O)c(=O)[nH]1 (configuration not stated) | inactive | inactive |
| C=C1C(=O)O[C@@H]2C(OC(=O)/C(C)=C\C)/C(C)=C\C(=O)/C=C(\C)C[C@H](O)[C@@H]12 (some centres not stated) | 2.26 µM (active) | 1.6 µM (active) |
| CN1C(=O)c2sccc2N(C)c2nc(Nc3ccc(S(N)(=O)=O)cc3)ncc21 | 1.05 µM (active) | 0.59 µM (active) |
| CC1OC(=O)C[C@@H]2C(C(=O)O)=CO[C@@H](O[C@H]3O[C@H](CO)[C@@H](O)[C@H](O)[C@H]3O)[C@H]12 (some centres not stated) | inactive | inactive |
| CN(CC1COCCO1)S(=O)(=O)Nc1ccc2ccc3ncc(-c4cnn(C)c4)cc3c(=O)c2c1 (configuration not stated) | 5.15 µM (active) | 9.16 µM (active) |
| C=C(C)C1CC(O)C(C)C12CC(O)C1(C)OC1C2O (configuration not stated) | 4.59 µM (active) | 3.25 µM (active) |
| C/C(=C\CCC(C)C1=CCC2(C)OC3=C(CC12)C(=O)C(O)CC3)CO (configuration not stated) | inactive | inactive |
| CN1c2c(nc(N)[nH]c2=O)NC[C@@H]1CNc1ccc(C(=O)N[C@@H](CCC(=O)O)C(=O)O)cc1 | inactive | inactive |
| CCN(Cc1cc(Nc2nc(C)cn3c(-c4cn[nH]c4)cnc23)sn1)C(C)(C)CO | 0.0092 µM (active) | 0.0082 µM (active) |
| C=C1C(=O)O[C@@H]2[C@H]1CCC(C)=C(CCC(=O)O)[C@@]2(C)O | 20.5 µM (active) | 10.3 µM (active) |
